# Compounds without any hit were thinned out: in the full panel of roughly 83,000, 20% have a hit.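 Values shown are percent growth following 48 h exposure of cells in 96-well plates to a single concentration of compound; below 10 was considered active.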 A number with no mark means an inactive call. The source made the active and inactive calls.
# How the values were obtained:
# Experiment in all cases: NCI-60 one-dose screen, 48 h (100 = growth as untreated, 0 = no growth, -100 = all killed)
# Settings in all cases: 10 µM unless noted
# T-47D breast = system: T-47D breast
# BT-549 breast = system: BT-549 breast
# MDA-MB-435 melanoma = system: MDA-MB-435 melanoma
# SW-620 colon = system: SW-620 colon
# MCF7 breast = system: MCF7 breast
# HCT-116 colon = system: HCT-116 colon
# HCC-2998 colon = system: HCC-2998 colon
# KM12 colon = system: KM12 colon
SMILES,growth (T-47D breast),growth (BT-549 breast),growth (MDA-MB-435 melanoma),growth (SW-620 colon),growth (MCF7 breast),growth (HCT-116 colon),growth (HCC-2998 colon),growth (KM12 colon)
COc1cc(NCCCN=C(N)NC(N)=NC(C)C)c2ncccc2c1,-2.75% (active),65.1%,96.9%,86.6%,-52.9% (active),17.3%,55.8%,30.6%
O=S(=O)(NCCNc1cc(-c2cn(-c3ccccc3)nc2-c2ccccc2)ccn1)c1cccc2ccccc12,24.3%,49.3%,46.3%,62.5%,28.2%,34.8%,56.4%,41.6%
CCCCCCOc1ccc(C2(Cl)c3ccccc3N(C)c3ccccc32)cc1,44.2%,86.5%,-23.5% (active),7.18% (active),0.626% (active),16.1%,59.8%,62.9%
CCNc1nc(N2CC(=O)Nc3cc(OC)ccc32)c2ccccc2n1,11.6%,-22.2% (active),-25.8% (active),21.5%,3.09% (active),-14.1% (active),-20.8% (active),4.88% (active)
CC(C)C[C@H](NC(=O)[C@H](Cc1ccccc1)n1ccc(N2CCCCC2)cc1=O)B(O)O,-20.4% (active),31.3%,-66% (active),6.5% (active),31.3%,2.64% (active),-36.9% (active),1.6% (active)
ClC1=C(Cl)C(Cl)=C(Cl)C1=Cc1ccc(Cl)cc1Cl,-0.12% (active),-26.3% (active),-52.4% (active),-43.9% (active),4.25% (active),-55.5% (active),-89.7% (active),-78.9% (active)
Clc1nc2ccccc2nc1CI,108%,92%,89.2%,36.3%,91.1%,23%,117%,104%
O=C(NCCc1c[nH]c2ccccc12)C1Cc2ccccc2CN1C(=O)c1ccco1 (stereo not given),105%,102%,116%,103%,90.3%,102%,164%,105%
CCCn1c(=S)sc2c(Cl)nc(C)nc21,104%,42.9%,104%,102%,46.7%,104%,111%,104%
COc1cc(OC)c(C(=O)/C=C/c2ccc(C#N)cc2)c(OC)c1,18.5%,-7.5% (active),5.64% (active),9.15% (active),13.8%,10.2%,36.8%,7.74% (active)
CC(=O)C1CCC(C)=CC1=O (stereo not given),90.2%,93.3%,103%,103%,88.4%,103%,103%,110%
COc1ccc(/C=C/c2nc(N3CCOCC3)c3cc(F)c(F)cc3n2)cc1OC,6.31% (active),33.4%,15.8%,55.5%,15.9%,38.7%,38.2%,28.1%
COc1cc(NC(=O)CSc2nc3ccc(C)cc3c(=O)n2-c2ccccc2)cc(OC)c1OC,81.7%,79.8%,47.5%,87.6%,91.1%,87%,97.5%,75.1%
O=C(CNc1c(Cl)cccc1Cl)Nc1ccc(-c2nc3ccccc3s2)cc1,-19% (active),22%,67.9%,35.3%,14.6%,29.9%,35.6%,91.3%
NC(N)=NC(N)=Nc1ccccc1-c1ccccc1,108%,131%,103%,107%,110%,102%,105%,107%

# — PubChem BioAssay (NCI)
